Test results taken from PubChem BioAssay.
Results filed as inconclusive are left out. Activity calls are given as the source filed them.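 How the source made its calls, unless noted: active means compounds lowering colon cancer cell viability after pretreatment blocking the GSK3B kinase; inactive means the rest.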

Columns and labels:
[1] = stimulators of insulin release from INS-1E, primary screen, cell-based, 5 mM glucose, NPC library (AID 1117329;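 active means compound raises insulin release from rat beta cells at 5 mM glucose, no numeric limit stated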); settings: rat INS-1E insulin secretion, at 10 µM, stronger effect = higher value
[2] = growth inhibition of GSK3B-pretreated HCT116 cells – cell-based, CellTiter-Glo, 0.2 to 20 µM (AID 1117336); settings: HCT116 viability after GSK3B inhibitor, at 20 µM, stronger effect = higher value
[3] = inhibition of endothelial tube formation, primary screen, imaging, VEGF stimulated, CD31 staining, tube area, NPC library (AID 1117340;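 active means compound that reduces growth-factor-driven endothelial tube area in a mixed cell culture, no cutoff stated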); settings: VEGF-stimulated ADSC/ECFC co-culture, at 10 µM, stronger effect = higher value
[4] = glucagon-like peptide 1 release enhancers, primary assay, NCI-H716 cell line, NPC library (AID 1117341;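 active means compound raises GLP1 secretion from the human gut endocrine cells, with no numeric limit stated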); settings: NCI-H716 cells, at 10 µM, stronger effect = higher value
[5] = HCT116 colon cancer cell growth inhibition, primary screen, CellTiter-Glo luminescence, NPC library (AID 1117342;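 active means compounds that lower survival of HCT116 colon cancer cells in the luminescence readout, no numeric limit stated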); settings: at 20 µM (top of the series)
[6] = CellTiter-Glo luminescent readout of SW480 viability loss, NPC library primary (AID 1117343;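 active means compounds that lower viability of the colon cancer cells in the luminescence readout, with no numeric limit stated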); settings: CellTiter-Glo luminescence; at 20 µM (top of the series)
[7] = decreased DLD-1 cellular survival, CellTiter-Glo luminescent readout, NPC compound collection, primary HTS (AID 1117346;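 active means compounds that lower survival of DLD-1 colon cancer cells in the luminescence readout, no cutoff given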); settings: DLD-1 viability, CellTiter-Glo luminescence; at 20 µM (top of the series)
[8] = differential killing of epithelial or mesenchymal cells, primary screen, imaging, PC-3E GFP, TEM4-18 mCherry, co-culture (AID 1345086;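 active means compounds killing one labelled cell type while sparing the other, by normalised counts and ratio limits, not self-fluorescent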;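 on all read-outs here: cells exposed to compound for 72 h before imaging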;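 on red/green cell ratio (normalised): normalised mesenchymal count divided by normalised epithelial count so high means epithelial killing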); settings: imaging cell counts, at 1 µM; for red/green cell ratio (normalised): actives lie on both sides, counts scaled to control wells, 1 = unselective
[9] = modulation of C. elegans fzo-1 (AID 1259413; call rule not given here;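 further: fzo-1 mutant C. elegans worms in liquid wells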); settings: C. elegans fzo-1 modulator screen, mean read-out; stronger effect = higher value
[10] = test system: Aerobactin synthetase IucA (Klebsiella pneumoniae); experiment: IucA aerobactin synthetase inhibitors, biochemical, Tocris library, absorbance (AID 1345561; call rule not given here;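 further: 100% = enzyme without compound and 0% = no enzyme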); settings: purified IucA enzyme assay, absorbance (OD) read-out; stronger effect = lower value;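 tested at 8 µM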
[11] = growth inhibition of DIPG glioma cells, dose response, cell-based, SU-DIPG-XVII, MIPE5.0, CellTiter-Glo, qHTS (AID 1347060; cut-off not given, nearly all actives have AC50 up to about 26 µM); settings: SU-DIPG-XVII viability, CellTiter-Glo ATP luminescence
[12] = growth inhibition of DIPG glioma cells, dose response, cell-based, SU-DIPG-XIII, MIPE4.0, CellTiter-Glo, qHTS (AID 1347061; cut-off not given, nearly all actives have AC50 up to about 37 µM;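 further: cells exposed to compound for 48 hours before readout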); settings: SU-DIPG-XIII viability, CellTiter-Glo ATP luminescence
[13] = growth inhibition of DIPG glioma cells, dose response, cell-based, JHH-DIPG-1, MIPE4.0, CellTiter-Glo, qHTS (AID 1347062; cut-off not given, nearly all actives have AC50 up to about 27 µM;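 on AC50: cells exposed to compound for two days before readout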); settings: JHH-DIPG-1 viability, CellTiter-Glo ATP luminescence
[14] = growth inhibition of DIPG glioma cells, dose response, cell-based, SU-DIPG-IV, MIPE4.0, CellTiter-Glo, qHTS (AID 1347063; cut-off not given, nearly all actives have AC50 up to about 30 µM;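 further: compound exposure lasted 48 hours before the viability readout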); settings: SU-DIPG-IV viability, CellTiter-Glo ATP luminescence
[15] = growth inhibition of DIPG glioma cells, dose response, cell-based, SU-DIPG-XIII, MIPE5.0, CellTiter-Glo, qHTS (AID 1347064; cut-off not given, nearly all actives have AC50 up to about 23 µM); settings: SU-DIPG-XIII viability, CellTiter-Glo ATP luminescence
[16] = measured here: epithelial PC-3E GFP cell survival
[17] = measured here: mesenchymal TEM4-18 mCherry cell survival

Structure (SMILES)	insulin secretion stimulation [1]	viability decrease [2]	tube area decrease [3]	GLP1 secretion stimulation [4]	inhibition of viability [5]	viability decrease (inhibition) [6]	viability decrease (inhibition) [7]	red/green cell ratio (normalised) [8]	normalised cell number [8, 16]	normalised cell number [8, 17]	mean signal [9]	remaining activity [10]	outcome [11]	outcome [12]	outcome [13]	AC50 [14]	outcome [15]	AC50 [13]	outcome [14]
O=C(O)/C=C(\CC(=O)O)C(=O)O	-2.3% (inactive)	0.55% (inactive)	5.8% (inactive)	3.5% (inactive)	7.4% (inactive)	39.3% (inactive)	11.3% (inactive)	1.06 (inactive)	1.18	1.25	–	–	–	–	–	–	–	–	–
CCCCCCCCCCCCCCCCC(C(=O)O)C(O)(CC(=O)O)C(=O)O (stereo unspecified)	3.2% (inactive)	99.8% (active)	-7.3% (inactive)	-2.9% (inactive)	99.3% (active)	103% (active)	102% (active)	1.03 (inactive)	1	1.03	–	–	–	–	–	–	–	–	–
NC(=O)OCC(COC(N)=O)c1ccccc1	0.3% (inactive)	-7.4% (inactive)	-7.6% (inactive)	-3% (inactive)	4.1% (inactive)	-7.2% (inactive)	-12% (inactive)	–	–	–	234 (inactive)	104% (inactive)	inactive	inactive	inactive	–	–	–	–
Cc1nccn1CC1CCc2c(c3ccccc3n2C)C1=O (stereo unspecified)	-1.6% (inactive)	-7% (inactive)	1.5% (inactive)	-1.9% (inactive)	24.8% (inactive)	-3.2% (inactive)	-8% (inactive)	–	–	–	237 (inactive)	–	–	–	inactive	–	–	–	–
Cc1nc2n(c(=O)c1CCN1CCC(c3noc4cc(F)ccc34)CC1)CCC[C@H]2O	1.1% (inactive)	-7.1% (inactive)	8.8% (inactive)	-0.7% (inactive)	20.5% (inactive)	-9.1% (inactive)	-6.6% (inactive)	1.17 (inactive)	0.84	0.98	–	–	–	–	–	–	–	–	–
CCN(CC)CC1CCCCN1CC(=O)N1c2ccccc2C(=O)Nc2cccnc21 (stereo unspecified)	4% (inactive)	-12.6% (inactive)	-28.2% (inactive)	7.7% (inactive)	1.17% (inactive)	-3.8% (inactive)	6.8% (inactive)	–	–	–	227 (inactive)	116% (inactive)	–	–	–	–	–	–	–
O=C1Nc2ccc(Cl)cc2[C@@](C#CC2CC2)(C(F)(F)F)O1	11.3% (inactive)	86.5% (active)	-16% (inactive)	21% (active)	87.9% (active)	114% (active)	49.4% (inactive)	–	–	–	218 (inactive)	–	–	–	inactive	29.6 µM (active)	–	–	–
Cc1nc2ccc(CN(C)c3ccc(C(=O)N[C@@H](CCC(=O)O)C(=O)O)s3)cc2c(=O)[nH]1	-5.7% (inactive)	83.7% (active)	62.5% (active)	1% (inactive)	78.2% (active)	117% (active)	56.2% (active)	–	–	–	269 (inactive)	–	inactive	–	inactive	–	inactive	–	–
COc1cc(-c2ccc(=O)[nH]n2)ccc1OC(F)F	0.6% (inactive)	-6.05% (inactive)	99.9% (active)	11.6% (inactive)	-6.7% (inactive)	11.4% (inactive)	4.45% (inactive)	–	–	–	244 (inactive)	112% (inactive)	–	–	–	–	–	–	–
Oc1cccc2[nH]ccc12	4.05% (inactive)	41.8% (inactive)	-3.7% (inactive)	-2.4% (inactive)	9.6% (inactive)	0.4% (inactive)	-8.1% (inactive)	0.85 (inactive)	1.31	1.12	–	–	–	–	–	–	–	–	–
CCN1CCC[C@H]1CNC(=O)c1c(O)c(Cl)cc(Cl)c1OC	-0.9% (inactive)	-21% (inactive)	-4.8% (inactive)	2.2% (inactive)	9.13% (inactive)	-26.4% (inactive)	-11.6% (inactive)	–	–	–	227 (inactive)	118% (inactive)	–	–	–	–	–	–	–
COc1cc(C(=O)NS(=O)(=O)c2ccccc2C)ccc1Cc1cn(C)c2ccc(NC(=O)OC3CCCC3)cc12	3.85% (inactive)	106% (active)	44.5% (active)	19.5% (inactive)	106% (active)	120% (active)	98.2% (active)	–	–	–	223 (inactive)	–	inactive	–	–	20.9 µM (active)	–	–	–
Cc1c(O)cccc1C(=O)N[C@@H](CSc1ccccc1)[C@H](O)CN1C[C@H]2CCCC[C@H]2C[C@H]1C(=O)NC(C)(C)C	2.3% (inactive)	117% (active)	67.1% (active)	7.9% (inactive)	124% (active)	158% (active)	100% (active)	–	–	–	243 (inactive)	–	–	–	–	20.9 µM (active)	–	20.9 µM (active)	–
CCOc1cc(N)c(Cl)cc1C(=O)NCC1CN(Cc2ccc(F)cc2)CCO1 (stereo unspecified)	-0.4% (inactive)	71.6% (active)	5.1% (inactive)	4.9% (inactive)	46.1% (inactive)	44.8% (inactive)	24% (inactive)	–	–	–	261 (inactive)	–	–	inactive	inactive	–	inactive	–	inactive
